# From ChEMBL document CHEMBL3988442, “University of Dundee, Small-Polar-MMV Screening Library” (2021)
# In all, about 48,000 compounds went through this assay and about 13,000 (27%) showed an effect of 50% or more. The list shows a part of the results.
# Tested on: Wolbachia pipientis
# Experiment: Anti-Wolbachia Cell-Based Screen
# Assay type: functional
# Design: scale not given: in the data most compounds retested in dose-response had high values
# Conditions: 5 µM
row,SMILES,Percent Effect [%]
1,Cc1nn(C)c(C)c1CCC(=O)N(C)Cc1ccc2nsnc2c1,27.84
2,CN(Cc1nccn1C)C(=O)C1COCC(=O)N1Cc1ccccc1 (stereo not given),-8.994
3,CC(OCC1CC1)C(=O)NCc1cccc(CN2CCN(C)CC2)c1 (stereo not given),14.4
4,CN1CCN(Cc2cn3c(n2)CN(C2CCOCC2)CC3)CC1.O=C(O)C(F)(F)F.O=C(O)C(F)(F)F.O=C(O)C(F)(F)F,107
5,Cc1c(C(=O)N2CCC(C(O)c3ccc(Cl)cc3)CC2)cnn1C (stereo not given),-1.505
6,CCN1C(=O)CCC12CCCN(Cc1nccs1)C2.O=C(O)C(F)(F)F (stereo not given),30.34
7,O=C(CN1CCCC1=O)NCc1cccnc1Oc1ccc(F)c(F)c1,-46.82
8,Cc1cc(C)nc(CN(C)c2nc(C3CCCC3)nc3c2cnn3C)c1,180.1
9,CN1C[C@H](O)[C@]2(CCN(C(=O)COc3ccccc3)C2)S1(=O)=O,115.7
10,CS(=O)(=O)N1CCCn2nc(CNc3ncccn3)cc2C1,-7.874
11,CCc1cnc(N)nc1NCc1ccc(OC)cc1OC,-6.529
12,COc1ccccc1C(NC(=O)CN(C)C(C)C)c1noc(C)n1 (stereo not given),-26.87
13,CSc1ccc(NCC(=O)Nc2c(C)nn(C)c2C)cc1F,-13.07
14,CN(C)CCNC(=O)c1noc2c1CN(C(=O)N(C)C)CC2,9.564
15,CCN1C(=O)[C@H]2CN(Cc3cccnc3)C[C@H]2C12CCN(C(C)=O)CC2,-22.31
16,O=C(CC1CCC2(CC1)CCN(Cc1ccncc1)CC2)N1CCCC1.O=C(O)C(F)(F)F,108.9
17,COc1cccc2ccc(N3CCC(O)(c4ccc(C)cn4)CC3)nc12,110
18,CN(C)c1nccc(C2CCN(c3ncccn3)CC2)n1,131.2
19,O=C(CN1CCOCC1)N1CCN(C2CCc3ccc(F)cc32)CC1 (stereo not given),-10.71
20,Cc1ccc(C(N)=O)cc1NCCOc1cccc(C#N)c1,-8.652
21,CCCNC(=O)CNc1cc(C(=O)N2CCSCC2)ccc1C,-10.89
22,CN1C[C@@H](NC(=O)CC(C)(C)C)C[C@H]1c1nc(-c2cnccn2)no1,-6.894
23,CC(C)C(NC(N)=O)C(=O)N1CCN(c2ccccc2Cl)C(=O)C1 (stereo not given),3.196
24,NC(=O)C1CCN(C(C(=O)O)c2ccc(Cl)c(C(F)(F)F)c2)CC1 (stereo not given),-1.554
25,Cn1ncc2c(N3CCC(CCO)CC3)nc(C(C)(C)C)nc21,-3.712
26,CNc1nc(C(=O)N2CCn3nc(C(=O)OC)cc3C2)cs1,99.12
27,CO[C@H]1C[C@@H]2CN(C(=O)Cc3ccc(C)s3)C[C@@H]2C1,123.2

row,SMILES,Percent Effect [%]
1,COc1cccc2c1OCC(Cc1cc(C(N)=O)ccn1)C2 (stereo not given),86.97
2,Cc1ccc(O)c(C(=O)NCCS(=O)(=O)Cc2ccccc2)c1,0.3485
3,Cc1ccc(C)n1-c1ccc(C(=O)NCCNc2ncccn2)cc1,4.736
4,COc1ccc(CCN2CCCC(CN(C)Cc3ccc(C)o3)C2)cc1 (stereo not given),-2.586
5,CCN(CC)C(=O)[C@@H]1C[C@H](N)CN1c1nnc(-c2ccccc2)s1,5.055
6,CC(C)CC(=O)N1CCC2(CC1)OC(C(N)=O)Cn1ccnc12.O=C(O)C(F)(F)F (stereo not given),113.8
7,CC(NC(=O)CCCn1cnc2ccccc2c1=O)c1ncn[nH]1 (stereo not given),135.6
8,CC[C@@]1(O)CCN(C(=O)c2ccc(-c3cccc(F)c3)cc2)C[C@H]1O,-0.249
9,O=C(CCc1ccncc1)NCCOc1ncc(Cl)cc1Cl,-8.284
10,CCN(CC)Cc1cc(C(=O)N2CCCC(O)(CO)C2)c(C)o1 (stereo not given),4.357
11,COC[C@@]12CC[C@@H](N3CCOCC3)C[C@H]1CCN(c1cnccn1)C2,11.4
12,O=C(Nc1cccc(C(F)(F)F)c1)N1CCN(CCn2ccnc2)CC1,2.864
13,Cc1cc(=O)[nH]c(NCCNC(=O)CN2CCCCCC2)n1,0.3352
14,O=C(O)C(F)(F)F.O=C(c1n[nH]c2c1CCN(Cc1nccs1)C2)N1CCCC1,1.297
15,Cc1ccc2nc(C)cc(C(=O)NCc3csc(N(C)C)n3)c2c1,-3.48
16,c1ccc(CCn2cc(-c3nc(CN4CCOCC4)no3)nn2)cc1,7.795
17,COc1ccccc1OC1(C(=O)O)CCN(c2nc(C)cnc2C)CC1,-31.32
18,Cc1cc(Br)oc1C(=O)N1CCN(CC(N)=O)CC1,-14.01
19,Cc1csc(C(C)(C)NCC(=O)N2CCCC(C(N)=O)C2)n1 (stereo not given),-19.83
20,CCCc1n[nH]c(C2CN(C(=O)c3cc(C4CC4)on3)CCO2)n1 (stereo not given),114.4
21,CC(C)CC(NC(=O)CSCC(N)=O)c1cccs1 (stereo not given),3.191
22,c1ccc2cc(OCCN3CCOC(Cn4cncn4)C3)ccc2c1 (stereo not given),0.3629
23,CCc1cc(N[C@H]2CC[C@H](O)CC2)n2nc(C)c(C)c2n1,-14.47
24,COc1ccc(S(=O)(=O)NC(=O)c2cscn2)cc1C,-8.824
25,C=C(C)COc1cccc(C(=O)N(C)C(C)c2ccncn2)c1 (stereo not given),-7.553
26,CC(C)Cc1cc(C(=O)NC(C)(C)c2nnc(N)s2)n(C)n1,-11.71
27,Cc1ccc2nc(C3CCCN3Cc3cccc(CCN)c3)[nH]c2c1 (stereo not given),-6.155

row,SMILES,Percent Effect [%]
1,CNC(=O)COC1COC2(CCN(c3cnccn3)CC2)C1.O=C(O)C(F)(F)F (stereo not given),11.18
2,CN1CCOC(C(=O)Nc2nnc(Cc3ccc(F)cc3)[nH]2)C1 (stereo not given),-0.8523
3,CCc1nc(C2CCCN2C(=O)CCc2cccs2)no1 (stereo not given),-2.964
4,Cc1ccc(C(=O)N2C[C@H]3CCCC(OCc4cccnc4)[C@H]3C2)cn1.O=C(O)C(F)(F)F.O=C(O)C(F)(F)F (stereo not given in full),-3.164
5,Cc1nnc(CN2CCCCC2c2nc(-c3ccccc3)no2)s1 (stereo not given),-13.6
6,CN(C)C(=O)CCCNC(=O)C(c1cccc(F)c1)N(C)C (stereo not given),-9.864
7,CS(=O)(=O)NC1CCN(C(=O)NCCc2ccccc2F)CC1,4.744
8,N#Cc1ccc(N2CCC3(CC2)CC(N2CCOCC2)CO3)cc1.O=C(O)C(F)(F)F (stereo not given),99.84
9,Cn1cc(C2CC(=O)NC23CCN(C(=O)c2cccnc2)CC3)cn1.O=C(O)C(F)(F)F (stereo not given),11.55
10,O=C(c1cccs1)N1CCCn2c(nc(CN3CCCC3)cc2=O)C1,-6.505
11,CCCc1nc(CN2CCN(CC(O)c3ccccc3)CC2)no1 (stereo not given),-2.88
12,Cc1nnc(C(C)Nc2ccc(OCCc3ccccc3)nc2)o1 (stereo not given),-0.9062
13,Cc1ccc(C(=O)N2CCC3(CCC(=O)N(CCN(C)C)C3)CC2)nc1,13.38
14,COc1ccc(OCc2nc(C(=O)NCCN3CCOCC3)co2)cc1,-20.12
15,Cc1nnc(CN2CCCC2c2ccc(C(C)(C)C)cc2)o1 (stereo not given),-26.52
16,CC(c1nc(C2CC2)no1)N1CCN(Cc2cccc(C#N)c2)CC1 (stereo not given),-8.29
17,CC(C)n1cc(CN2CCCN(C(=O)COC3CCCC3)CC2)cn1,98.23
18,O=C(NCC1CCOCC1)[C@@H]1C[C@@H]2[C@@H](CCN2Cc2nccs2)O1.O=C(O)C(F)(F)F,97.65
19,CC(=O)N1CCN(c2ccccc2CNc2ccc3[nH]ncc3c2)CC1,-1.242
20,CCOCCn1c(=O)[nH]c2cc(C(=O)N(C)Cc3cnn(C)c3)ccc21,6.487
21,COCc1ccccc1CNc1nnc(C)c(C)c1C#N,-9.449
22,Cc1noc(-c2ccc(N(C)Cc3ccncn3)nc2)n1,-29.65
23,Cc1nc2cc(C(=O)N(CCC#N)CC3CCCO3)ccc2[nH]1 (stereo not given),103.2
24,Cc1nc(N2CCCC2)nc2c1CCN(Cc1ccsc1)CC2.O=C(O)C(F)(F)F,4.858
25,Cc1ccccc1C(CC(=O)N1CCc2sccc2C1)NC(N)=O (stereo not given),98.58
26,COc1ccc(F)cc1CSCC(=O)N(C)CCC#N,-1.773
27,CNC(=O)C1CCCN1c1nc(C)c2ccccc2n1 (stereo not given),9.069

row,SMILES,Percent Effect [%]
1,NCCC1CN(Cc2cnc3c(-c4ccccc4)cnn3c2)CCO1 (stereo not given),4.404
2,O=C(Cn1ccc2ncccc2c1=O)N1CCCCC1,-19.73
3,N#CCCN(CC1CCCO1)C(=O)c1ccc2nonc2c1 (stereo not given),113
4,COCCN1CCC(CNC(=O)C2(c3cccc(Cl)c3)CC2)C1 (stereo not given),119
5,OCC1(O)CCN(c2ncccc2C(F)(F)F)CC1,1.862
6,Cn1cc(CN2CCC3(CCCN3S(C)(=O)=O)CC2)cn1,6.984
7,Cc1ccnc(C2CCN(C(=O)c3cnn(C)c3)CC2)n1,85.52
8,Cc1c(Br)cccc1C(=O)NCCC1CCCNC1.Cl (stereo not given),6.591
9,Cc1nc(CN2C[C@@H]3CN(C(=O)C4(C#N)CC4)C[C@@H]3C2=O)cs1.O=C(O)C(F)(F)F,-7.986
10,NC(=O)C1CN(C(=O)Nc2ccc(SC(F)(F)F)cc2)CCO1 (stereo not given),111.1
11,Cc1nn(C)c(C)c1NC(=O)CN1CCCC1c1noc(C2CC2)n1 (stereo not given),-4.679
12,CN(C)C(=O)C1(CCCc2ccccn2)CCN1Cc1nccn1C (stereo not given),105.4
13,CCOc1ncccc1CN1Cc2ncccc2C1=O,24.49
14,CN(C)c1ccc(CCNC(=O)C2CCC(=O)N(C3CCCC3)C2)cc1 (stereo not given),-1.429
15,COCC(=O)N1CCC2(CC1)CC(OC)c1ccc(F)cc12 (stereo not given),-1.265
16,CC(C(=O)N1CCCN(Cc2cnn(C(C)C)c2)CC1)n1ccnc1 (stereo not given),86.84
17,CN1C(Cn2cccn2)C[C@@H]2CN(Cc3nccs3)CC[C@@H]21 (stereo not given in full),108
18,O=C(O)C(F)(F)F.O=C(O)C(F)(F)F.O=C(O)C(F)(F)F.c1ccc(CN2CCc3c(COCC4CC4)cncc3C2)nc1,97.89
19,CC(C)C1CN(c2ncccn2)CCC(=O)N1CC1CC1 (stereo not given),-33.18
20,Fc1cc(F)cc(CN2CCC(c3cc4ncccc4cn3)CC2)c1,115.3
21,CS(=O)(=O)N1CCN(C(=O)CCC2CCCO2)CC1 (stereo not given),1.133
22,CC(C)Oc1cc(N2CCC3(CC2)[C@H](O)C[C@@H]3O)nc(N)n1,12.72
23,Cc1cc(CNC(=O)C2CCC(=O)N(Cc3ccccc3F)C2)on1 (stereo not given),-7.53
24,FC(F)(F)C1CN(Cc2cccc(-c3ccccn3)c2)CCO1 (stereo not given),75.31
